The source of these data is PubChem BioAssay (EPA / NIEHS).

Assay [1] has as its target Peroxisome proliferator-activated receptor gamma (Homo sapiens) (UniProt P37231). The experiment in a line: ATG_PPARg_TRANS: Attagene TRANS-FACTORIAL HepG2 Assay for human Peroxisome Proliferator-activated Receptor-gamma (PPARg) (AID 2283007). Put shortly: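 Liver-derived HepG2 cells expressing an exogenous NR-Gal4 chimera alongside GAL4-UAS reporter genes; 24 h exposure. Fluorescence of reporter RT-PCR products, separated by capillary electrophoresis, gives mRNA induction relative to DMSO.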

Assay [2] has as its target Nuclear receptor subfamily 1 group I member 2 (Homo sapiens) (UniProt O75469). The experiment in a line: ATG_PXR_TRANS: Attagene TRANS-FACTORIAL HepG2 Assay for human Pregnane X Receptor (PXR) (AID 2283008). Put shortly: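 Transactivation by exogenous PXR–GAL4 fusion measured as reporter transcript induction after 24 h compound treatment of transfected human HepG2 cells. Read-out via RT-PCR and capillary electrophoresis of labelled fragments, fitted upward relative to DMSO.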

Assay [3] has as its target Retinoic acid receptor RXR-alpha (Homo sapiens) (UniProt P19793). Put plainly: ATG_RXRa_TRANS: Attagene TRANS-FACTORIAL HepG2 Assay for human Retinoid X Receptor alpha (RXRa) (AID 2283012). Put shortly: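 Read-out: fluorescent reporter-transcript fragments quantified by capillary electrophoresis after RT-PCR. Transiently transfected HepG2 cells carrying GAL4-UAS reporters and NR-GAL4 chimeras were exposed to chemical for 24 h; activity scored as increase over DMSO.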

Assay [4] concerns the target human Retinoid X Receptor beta (RXRb), RXRB (gene 6257) (UniProt P28702). The experiment in a line: ATG_RXRb_TRANS: Attagene TRANS-FACTORIAL HepG2 Assay for human Retinoid X Receptor beta (RXRb) (AID 2283013). Put shortly: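 Read-out: reporter mRNA induction via RT-PCR plus capillary electrophoresis fluorescence, analysed as signal increase relative to DMSO. Cells were human HepG2, transiently transfected with GAL4-UAS reporter constructs and chimeric receptor-Gal4 fusions, dosed for 24 h.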

In assay [5] the target is human Thyroid Receptor alpha (THRa1), THRA (gene 7067) (UniProt P10827). Put plainly: ATG_THRa1_TRANS: Attagene TRANS-FACTORIAL HepG2 Assay for human Thyroid Receptor alpha (THRa1) (AID 2283014). In short, it runs like this:
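Transcripts from GAL4-UAS-driven reporters, measured after 24 h compound exposure by RT-PCR plus capillary electrophoresis of 6-FAM-labeled fragments, were fitted for gain of signal relative to DMSO. Cells: transiently transfected HepG2 expressing NR-Gal4 chimeras.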

Assay [6] has as its target human Vitamin D Receptor (VDR), VDR (gene 7421) (UniProt P11473). The experiment in a line: ATG_VDR_TRANS: Attagene TRANS-FACTORIAL HepG2 Assay for human Vitamin D Receptor (VDR) (AID 2283022). Put shortly: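 Transactivation by an exogenous VDR-Gal4 chimera in transiently transfected HepG2 cells was measured as reporter transcript level 24 hours after chemical treatment. RT-PCR products were analysed by capillary electrophoresis and fitted in the positive direction relative to DMSO.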

Assay [7] deals with human RAR-related Orphan Receptor beta (RORb), RORB (gene 6096) (UniProt Q92753). Put plainly: ATG_RORb_TRANS: Attagene TRANS-FACTORIAL HepG2 Assay for human RAR-related Orphan Receptor beta (RORb) (AID 2283010). In short, it runs like this:
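HepG2, transient MRTU transfection (GAL4-UAS reporters, exogenous NR-Gal4 chimeras); 24 h compound exposure; total RNA → RT-PCR → 6-FAM primer extension → HpaI digest → CE fluorescence. Positive direction vs DMSO baseline.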

Assay [8] has as its target human RAR-related Orphan Receptor gamma (RORg), RORC (gene 6097) (UniProt P51449). The experiment in a line: ATG_RORg_TRANS: Attagene TRANS-FACTORIAL HepG2 Assay for human RAR-related Orphan Receptor gamma (RORg) (AID 2283011). In short, it runs like this:
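Reporter transcripts from a transfected RORg-GAL4 chimera in HepG2 cells were quantified 24 h after dosing by RT-PCR, 6-FAM labelling, HpaI digestion and capillary electrophoresis; increases over DMSO baseline were fitted.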

One may read the AC50 as the midpoint of the concentration-response curve, whichever way the signal moves.

Inconclusive results are not listed. Calls of active or inactive are those of the source. The calls were made as follows: active = hit-call score of the fitted dose curve at least 0.9, where 1 is the maximum; inconclusive = response in the unintended direction; inactive = score below 0.9.

Sequence of human RAR-related Orphan Receptor gamma (RORg), RORC (gene 6097) (P51449 whole entry, looked up, the tested form may be a part): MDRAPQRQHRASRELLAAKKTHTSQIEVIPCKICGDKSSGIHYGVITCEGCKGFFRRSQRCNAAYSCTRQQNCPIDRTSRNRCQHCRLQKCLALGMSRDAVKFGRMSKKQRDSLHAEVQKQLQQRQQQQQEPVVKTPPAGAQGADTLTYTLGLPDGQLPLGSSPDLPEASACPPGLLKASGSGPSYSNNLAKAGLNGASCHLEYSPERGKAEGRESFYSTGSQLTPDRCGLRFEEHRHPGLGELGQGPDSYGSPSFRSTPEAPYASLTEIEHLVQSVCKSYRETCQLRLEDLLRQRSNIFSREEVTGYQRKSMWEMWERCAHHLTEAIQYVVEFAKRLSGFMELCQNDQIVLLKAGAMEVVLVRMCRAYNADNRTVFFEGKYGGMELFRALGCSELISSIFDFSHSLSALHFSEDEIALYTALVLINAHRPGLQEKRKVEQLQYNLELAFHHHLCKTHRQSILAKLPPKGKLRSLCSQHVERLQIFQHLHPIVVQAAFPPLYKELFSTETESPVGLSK
Sequence of Retinoic acid receptor RXR-alpha (Homo sapiens) (P19793 whole entry, looked up, the tested form may be a part): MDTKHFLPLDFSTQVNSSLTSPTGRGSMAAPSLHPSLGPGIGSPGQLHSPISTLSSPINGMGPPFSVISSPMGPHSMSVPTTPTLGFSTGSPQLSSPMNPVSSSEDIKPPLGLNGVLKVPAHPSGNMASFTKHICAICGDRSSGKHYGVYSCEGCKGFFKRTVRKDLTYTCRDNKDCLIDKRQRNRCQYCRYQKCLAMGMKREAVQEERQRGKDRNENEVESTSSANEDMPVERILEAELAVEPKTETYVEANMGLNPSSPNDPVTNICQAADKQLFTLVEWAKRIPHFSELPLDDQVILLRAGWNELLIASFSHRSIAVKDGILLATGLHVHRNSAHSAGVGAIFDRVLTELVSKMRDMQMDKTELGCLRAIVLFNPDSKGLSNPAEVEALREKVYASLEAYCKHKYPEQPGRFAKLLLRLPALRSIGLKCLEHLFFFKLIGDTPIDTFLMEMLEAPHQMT
Sequence of human Vitamin D Receptor (VDR), VDR (gene 7421) (P11473 whole entry, looked up, the tested form may be a part): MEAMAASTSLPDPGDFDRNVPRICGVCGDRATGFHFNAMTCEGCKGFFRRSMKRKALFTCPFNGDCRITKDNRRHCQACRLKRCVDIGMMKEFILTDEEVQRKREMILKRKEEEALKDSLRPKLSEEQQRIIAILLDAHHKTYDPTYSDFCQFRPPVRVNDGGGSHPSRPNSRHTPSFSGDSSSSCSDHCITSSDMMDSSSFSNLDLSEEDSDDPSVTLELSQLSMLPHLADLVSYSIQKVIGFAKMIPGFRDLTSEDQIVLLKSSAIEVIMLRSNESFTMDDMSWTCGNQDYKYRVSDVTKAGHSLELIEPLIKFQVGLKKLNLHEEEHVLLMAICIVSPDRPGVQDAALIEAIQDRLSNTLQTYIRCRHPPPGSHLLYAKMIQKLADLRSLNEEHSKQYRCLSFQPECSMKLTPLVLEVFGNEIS
Sequence of human Thyroid Receptor alpha (THRa1), THRA (gene 7067) (P10827 whole entry, looked up, the tested form may be a part): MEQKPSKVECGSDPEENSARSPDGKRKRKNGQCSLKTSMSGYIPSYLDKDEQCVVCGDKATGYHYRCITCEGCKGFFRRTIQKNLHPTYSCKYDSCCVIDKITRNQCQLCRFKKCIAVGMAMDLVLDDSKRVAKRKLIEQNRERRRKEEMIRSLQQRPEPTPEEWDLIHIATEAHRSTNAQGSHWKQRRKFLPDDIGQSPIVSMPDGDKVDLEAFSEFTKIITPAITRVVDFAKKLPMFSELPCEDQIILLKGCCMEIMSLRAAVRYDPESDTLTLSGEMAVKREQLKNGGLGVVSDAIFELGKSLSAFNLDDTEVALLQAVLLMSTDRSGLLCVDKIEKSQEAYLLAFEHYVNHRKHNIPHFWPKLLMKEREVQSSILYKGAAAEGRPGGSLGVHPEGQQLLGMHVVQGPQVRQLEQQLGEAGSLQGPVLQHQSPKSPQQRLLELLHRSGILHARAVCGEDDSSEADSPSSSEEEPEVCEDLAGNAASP
Sequence of Nuclear receptor subfamily 1 group I member 2 (Homo sapiens) (O75469 whole entry, looked up, the tested form may be a part): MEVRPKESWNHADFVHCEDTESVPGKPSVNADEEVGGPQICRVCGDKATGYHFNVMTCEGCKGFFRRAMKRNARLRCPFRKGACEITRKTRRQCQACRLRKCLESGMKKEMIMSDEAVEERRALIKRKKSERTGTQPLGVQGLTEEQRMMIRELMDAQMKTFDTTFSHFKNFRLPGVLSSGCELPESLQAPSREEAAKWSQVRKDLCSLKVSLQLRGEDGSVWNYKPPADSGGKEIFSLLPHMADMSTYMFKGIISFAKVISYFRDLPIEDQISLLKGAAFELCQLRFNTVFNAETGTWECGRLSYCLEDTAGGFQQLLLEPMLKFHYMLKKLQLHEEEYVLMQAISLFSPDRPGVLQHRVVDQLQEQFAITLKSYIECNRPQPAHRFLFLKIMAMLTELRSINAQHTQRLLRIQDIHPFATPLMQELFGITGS
Sequence of human RAR-related Orphan Receptor beta (RORb), RORB (gene 6096) (Q92753 whole entry, looked up, the tested form may be a part): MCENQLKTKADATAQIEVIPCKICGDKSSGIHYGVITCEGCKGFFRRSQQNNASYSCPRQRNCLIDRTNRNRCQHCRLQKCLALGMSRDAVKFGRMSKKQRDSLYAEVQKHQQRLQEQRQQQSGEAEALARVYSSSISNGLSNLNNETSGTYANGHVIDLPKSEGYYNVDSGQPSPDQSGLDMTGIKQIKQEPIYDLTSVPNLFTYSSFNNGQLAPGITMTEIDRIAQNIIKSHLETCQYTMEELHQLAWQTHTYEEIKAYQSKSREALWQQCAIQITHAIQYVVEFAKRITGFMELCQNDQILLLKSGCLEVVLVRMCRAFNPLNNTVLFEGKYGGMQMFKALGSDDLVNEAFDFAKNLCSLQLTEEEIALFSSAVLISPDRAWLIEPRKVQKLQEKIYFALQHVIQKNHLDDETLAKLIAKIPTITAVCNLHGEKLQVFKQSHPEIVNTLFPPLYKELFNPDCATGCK
Sequence of human Retinoid X Receptor beta (RXRb), RXRB (gene 6257) (P28702 whole entry, looked up, the tested form may be a part): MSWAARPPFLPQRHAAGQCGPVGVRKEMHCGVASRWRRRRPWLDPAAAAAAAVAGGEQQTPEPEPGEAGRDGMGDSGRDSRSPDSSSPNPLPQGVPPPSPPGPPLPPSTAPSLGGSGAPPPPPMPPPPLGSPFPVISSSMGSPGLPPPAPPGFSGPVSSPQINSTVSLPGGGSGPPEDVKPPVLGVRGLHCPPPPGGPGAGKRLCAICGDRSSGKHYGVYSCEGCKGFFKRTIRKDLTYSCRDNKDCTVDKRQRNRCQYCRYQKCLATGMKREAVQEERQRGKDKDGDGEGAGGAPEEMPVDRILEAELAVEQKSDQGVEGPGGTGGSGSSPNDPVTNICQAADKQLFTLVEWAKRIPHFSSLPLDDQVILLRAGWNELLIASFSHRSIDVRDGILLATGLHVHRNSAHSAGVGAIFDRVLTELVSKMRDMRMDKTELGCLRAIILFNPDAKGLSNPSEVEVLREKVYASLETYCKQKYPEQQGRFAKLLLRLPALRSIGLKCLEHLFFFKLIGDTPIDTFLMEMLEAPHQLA
Sequence of Peroxisome proliferator-activated receptor gamma (Homo sapiens) (P37231 whole entry, looked up, the tested form may be a part): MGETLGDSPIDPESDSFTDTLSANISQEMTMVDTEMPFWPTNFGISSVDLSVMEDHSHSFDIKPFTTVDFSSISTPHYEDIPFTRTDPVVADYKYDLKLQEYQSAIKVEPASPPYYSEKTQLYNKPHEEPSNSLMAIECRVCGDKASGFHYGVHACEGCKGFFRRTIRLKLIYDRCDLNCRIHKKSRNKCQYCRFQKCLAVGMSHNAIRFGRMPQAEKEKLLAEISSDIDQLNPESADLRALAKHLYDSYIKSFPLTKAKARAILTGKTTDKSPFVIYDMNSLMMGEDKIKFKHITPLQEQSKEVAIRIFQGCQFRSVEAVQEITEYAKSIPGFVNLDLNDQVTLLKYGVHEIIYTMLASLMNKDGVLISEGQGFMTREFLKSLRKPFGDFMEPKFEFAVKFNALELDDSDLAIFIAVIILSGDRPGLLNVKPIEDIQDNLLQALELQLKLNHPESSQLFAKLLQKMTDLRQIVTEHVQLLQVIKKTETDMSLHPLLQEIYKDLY

`CC(=O)C(F)(F)C(F)(F)F`: the outcome in assay [1], in assay [2], in assay [3], in assay [4] and in assay [5] was inactive.

For the compound `OCC(c1ccc(Cl)cc1)c1ccc(Cl)cc1`, the AC50 was 39.2 µM (active) in assay [1] and 20.1 µM (active) in assay [2]. The call in assay [3], in assay [4], in assay [5] and in assay [6] was inactive.

For the compound `O=NN1CCCCCC1`, the compound was classed as inactive in assay [1], in assay [2], in assay [3], in assay [4], in assay [5] and in assay [6].

As to `CCOC(=O)OC1=C(c2cc(C)ccc2C)C(=O)NC12CCC(OC)CC2` (stereo not given), the compound was called inactive in assay [1], in assay [2], in assay [7], in assay [3] and in assay [4].

With `COc1ccc(N)cc1`, the compound was called inactive in assay [1], in assay [2], in assay [7], in assay [8] and in assay [5].

As for `O=S(=O)(F)C(F)(F)C(F)(F)C(F)(F)C(F)(F)F`, the outcome in assay [1], in assay [2], in assay [3] and in assay [6] was inactive.

As for `CC(=O)CN(CC(C)=O)N=O`, the compound was classed as inactive in assay [1], in assay [2], in assay [7], in assay [3], in assay [4] and in assay [5].

Regarding `CCCCN(CCCCO)N=O`, the result in assay [1], in assay [2], in assay [7], in assay [3], in assay [4] and in assay [5] was inactive.

Turning to `CC[N+](CC)(CC)CC`, the call in assay [1], in assay [2], in assay [3], in assay [4], in assay [5] and in assay [6] was inactive.

Turning to `C=CCN=C=S`, the outcome in assay [1], in assay [2], in assay [7], in assay [4] and in assay [5] was inactive.

On to `Clc1ccc(C(Cl)(Cl)Cl)cn1`, for which the compound was classed as inactive in assay [1], in assay [2], in assay [8], in assay [3], in assay [4] and in assay [5].

On to `CCCSP(=S)(OCC)Oc1ccc(SC)cc1` (stereo not given), for which the results for the AC50 in assay [1] and in assay [2] were 15.2 µM (active) and 3.65 µM (active), respectively. In addition, the compound was called inactive in assay [4] and in assay [6].

For `O=C(CCl)Nc1ccccc1`, in assay [1], the concentration at half-maximal activity (AC50) is 2.7 µM (active). Besides, the compound was classed as inactive in assay [2] and in assay [5].

As for `Nc1nc(=S)[nH][nH]1`, the result in assay [1], in assay [2] and in assay [8] was inactive. In addition, the AC50 in assay [4] is 164 µM (active).

`c1cc[c]([Sb]([c]2ccccc2)[c]2ccccc2)cc1`: the AC50 in assay [1] was 23.5 µM (active); in assay [2], 8.18 µM (active); in assay [4] it was 4.36 µM (active). Further, the result in assay [3], in assay [5] and in assay [6] was inactive.

As to `COC(=O)Nc1cccc(OC(=O)Nc2cccc(C)c2)c1`, the compound was called inactive in assay [1], in assay [2], in assay [7] and in assay [5].

As to `Nc1cccnc1`, the result in assay [1], in assay [2], in assay [3], in assay [5] and in assay [6] was inactive.

On to `Cc1cc(SCc2sc(-c3ccc(C(F)(F)F)c(F)c3)nc2C)ccc1OCC(=O)O`, for which the half-maximal activity concentration (AC50) was 0.887 µM (active) in assay [1] and 2.05 µM (active) in assay [2]. Further, the compound was classed as inactive in assay [3], in assay [4] and in assay [5].

`BrCc1ccc(Br)cc1`: the compound was called inactive in assay [1], in assay [2], in assay [8], in assay [3] and in assay [6].

For `COP(=S)(OC)Oc1cc(Cl)c(I)cc1Cl`, the AC50 in assay [1] was 28.3 µM (active); in assay [2], 21.8 µM (active); in assay [4], 38.6 µM (active). For the same compound, the outcome in assay [3] and in assay [5] was inactive.

Consider `CCCCN(CCCC)C(=S)S`, for which the concentration at half-maximal activity (AC50) was 5.99 µM (active) in assay [1] and 5.69 µM (active) in assay [2]. The compound was classed as inactive in assay [8], in assay [3], in assay [4], in assay [5] and in assay [6].

Turning to `CC1(C)[C@H](/C=C2\CCSC2=O)[C@@H]1C(=O)OCc1coc(Cc2ccccc2)c1`, the half-maximal activity concentration (AC50) in assay [1] was 1.05 µM (active); in assay [2] it was 0.731 µM (active). Besides, the compound was called inactive in assay [7] and in assay [4].

With `C[N+](C)(C)Cc1ccccc1`, the compound was classed as inactive in assay [1], in assay [2], in assay [3], in assay [5] and in assay [6].

As for `CCOP(=S)(OCC)O/N=C(\C#N)c1ccccc1`, the AC50 was 10.6 µM (active) in assay [1], 1.54 µM (active) in assay [2] and 27.5 µM (active) in assay [4]. For the same compound, the result in assay [3] and in assay [6] was inactive.

Regarding `O=S(=O)(Oc1ccc(Cl)cc1)c1ccc(Cl)cc1`, the results for the AC50 in assay [1] and in assay [2] were 27.5 µM (active) and 4.68 µM (active), respectively. The compound was called inactive in assay [7], in assay [3], in assay [5] and in assay [6].

With `CCCCCCCCCCCCCCC(Br)C(=O)O` (stereo not given), the results for the AC50 in assay [1], in assay [3] and in assay [4] were 11.4 µM (active), 26.7 µM (active) and 9.18 µM (active), respectively. Moreover, the compound was called inactive in assay [2], in assay [8] and in assay [6].

Regarding `Cc1cccc(N=Nc2ccc(N(C)C)cc2)c1`, the result in assay [1], in assay [2], in assay [7], in assay [3] and in assay [4] was inactive.

With `O=[N+]([O-])c1ccc(Cl)c([N+](=O)[O-])c1`, the compound was called inactive in assay [7] and in assay [8].

As to `C=CCOC(F)(C(F)(F)F)C(F)(F)F`, the compound was classed as inactive in assay [1], in assay [3], in assay [5] and in assay [6].
